Data from PubChem BioAssay (NCI).
The panel holds about 79,000 compounds, 15% with a hit somewhere; the sample as a whole holds those more often. Cut-off read from the data, not from the text of the source: active = growth inhibition above about 70%; inactive = the rest.

Legend:
[1] = NCI Yeast Anticancer Drug Screen. Data for the rad50 strain (AID 155);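 note: 0% = growth of vehicle-only cultures of the same strain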; conditions: S. cerevisiae rad50 strain growth inhibition; at 50.0 µM; stronger effect = higher value
Procedure, shortened: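 Relative growth inhibition (compound vs vehicle) was measured in yeast with a defined repair-gene alteration.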

[2] = NCI Yeast Anticancer Drug Screen. Data for the mec2-1 strain (AID 157); conditions: S. cerevisiae mec2-1 strain, at 50.0 µM, stronger effect = higher value
Procedure, shortened: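 Growth inhibition is read against vehicle-treated controls after compound exposure of the mec2-1 yeast strain, which is defective in DNA damage repair or cell cycle control.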

[3] = NCI Yeast Anticancer Drug Screen. Data for the sgs1 mgt1 strain (AID 161);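 note: 0% = growth of cultures given vehicle only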; conditions: S. cerevisiae sgs1 mgt1 strain, at 50.0 µM, stronger effect = higher value
Procedure, shortened: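 This yeast growth screen uses a strain with defined DNA-repair lesions; compound-treated growth is compared with vehicle-treated growth.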

[4] = NCI Yeast Anticancer Drug Screen. Data for the cln2 rad14 strain (AID 165);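 note: 0% = growth equal to vehicle treated cultures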; conditions: S. cerevisiae cln2 rad14 strain, at 50.0 µM, stronger effect = higher value
Procedure, shortened: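 Growth inhibition, relative to vehicle-treated controls, is the read-out. The test organism is a yeast strain with defined genetic alterations, cln2 rad14.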

[5] = NCI Yeast Anticancer Drug Screen. Data for the bub3 strain (AID 167); conditions: S. cerevisiae bub3 mutant strain, at 50.0 µM, stronger effect = higher value
Procedure, shortened: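 Screening used yeast with an engineered genetic alteration affecting cell cycle control. Compound-exposed cultures were compared with vehicle cultures, and reduced growth was taken as inhibition.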

[6] = NCI Yeast Anticancer Drug Screen. Data for the mlh1 rad18 strain (AID 175); conditions: S. cerevisiae mlh1 rad18 strain growth inhibition; at 50.0 µM; stronger effect = higher value
Procedure, shortened: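 Cells of a genetically altered yeast strain, deficient in DNA damage repair, were treated with compound. Their growth was then compared with that of vehicle-treated cultures to give inhibition.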

Measured: growth inhibition

OC1CCCC2OC2CC1 (stereo not given)
inactive: [1] 0.4% | [2] 6.55% | [3] -9.5% | [4] 11.7% | [5] 7.25% | [6] 13.9%

COC(=O)C(NC(=O)c1ccccc1)C(C)=O (stereo not given)
inactive: [1] 9.5% | [2] -0.7% | [3] -3.4% | [4] -35.4% | [5] -16.9% | [6] 10%

CC(=O)c1ccc(C(C)=O)c(OCc2ccccc2)c1
inactive: [1] -4.45% | [2] -12.4% | [3] -8.25% | [4] -27.9% | [5] -5.95% | [6] -5.05%

C/C=C(\C)C(=O)OCC1CC[N+](C)([O-])C1 (stereo not given)
inactive: [1] -23.8% | [2] -8% | [3] -6.7% | [4] -57.9% | [5] 5% | [6] -15.3%

Cc1ccc(-n2cnc3c(N/N=C4\SCC(=O)N4c4ccccc4)ncnc32)cc1
inactive: [1] 41.2% | [2] 17.6% | [3] 40.2% | [4] 15.1% | [5] 49.2% | [6] 35%

CN=C1SC(C)(C)NN1C
inactive: [1] 9.2% | [2] 1.85% | [3] 4.35% | [4] -32% | [5] -6.4% | [6] 12.8%

N#Cc1ccc(OCCCOc2ccccc2)cc1
inactive: [1] 4.2% | [2] 47.5% | [3] 20.8% | [4] -2.7% | [5] 37.4% | [6] 4.5%

CCCCCCCCCC1OC(C)C(C)O1 (stereo not given)
inactive: [1] 24.6% | [2] 7.55% | [3] 16.3% | [4] -19.1% | [5] 1.55% | [6] 29.4%

Cc1ccc(Cl)cc1NC(=O)CCc1ccccc1
inactive: [1] 3.7% | [2] 22.1% | [3] 23.6% | [4] -1.6% | [5] 4.25% | [6] 21.1%

NC(CCCCC(N)C(=O)c1ccccc1)C(=O)c1ccccc1 (stereo not given)
inactive: [1] -11.9% | [2] -7.45% | [3] -4.85% | [4] -15.9% | [5] 1.55% | [6] 3.25%

N#Cc1c(CC(=O)O)cc(=O)n2c1[nH]c1ccccc12
inactive: [1] -13.9% | [2] -12.9% | [3] -1.9% | [4] 13.4% | [5] -11.9% | [6] -10.3%

CCOc1ccccc1NC(=O)CC(C(=O)OC)C(=O)C(=O)OC (stereo not given)
inactive: [1] -10% | [2] 5.75% | [3] -24.1% | [4] 20% | [5] -8.9% | [6] -9.75%

O=C(/C=C/c1ccccc1)c1ccc(O)cc1O
inactive: [1] -27.3% | [2] -13.2% | [3] 14.8% | [4] -27.1% | [5] 1.65% | [6] 2.1%

C=C(C)CS(=O)(=O)O
inactive: [1] -0.15% | [2] 3.45% | [3] 1.85% | [4] -13.1% | [5] 3.35% | [6] 1.65%

Cc1c(S)cnc2ccccc12
inactive: [1] -0.55% | [2] -6.25% | [3] 1.7% | [4] -66.6% | [5] -14.8% | [6] 2.85%

O=C(Cc1ccccc1)Nc1ccccc1
inactive: [1] 17.9% | [2] -21.1% | [3] 2.45% | [4] -0.3% | [5] -7.55% | [6] 17.9%

COc1ccc([N+](=O)[O-])c2c(NCCC[N+](C)(C)[O-])c3ccccc3nc12
inactive: [1] 24.9% | [2] -13.3% | [3] 3.05% | [4] -46.8% | [5] -19.2% | [6] 19.7%

CC(=O)Oc1ccccc1C=C(C(=O)O)C(=O)O
inactive: [1] -7.7% | [2] -11.5% | [3] -8.1% | [4] -20.7% | [5] -9.2% | [6] -10.9%

COC(=O)C(CC(=O)Nc1ccc(Cl)c(Cl)c1)C(=O)C(=O)NC1C2CC3CC(C2)CC1C3 (stereo not given)
inactive: [1] -3.15% | [2] 13.8% | [3] -14.1% | [4] 7.8% | [5] -8.65% | [6] -9.05%

CN(C)CCN1CCc2c([nH]c3ccccc23)C1c1cccnc1 (stereo not given)
inactive: [1] -55.6% | [2] -24.8% | [3] -4.2% | [4] 6.25% | [5] -18.2% | [6] -38.2%
